Laboratory results published in PubChem BioAssay AID2435 (The Scripps Research Institute Molecular Screening Center, 2010).
Out of some 320,000 compounds screened, about 1,000 (0.31%) were called active. Only a selection was taken, and actives are over-represented in it overall. Values without a mark were called inactive.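 Rule for the calls: active = activation above the mean of all tested compounds plus 3 SD, cutoff set per screening run (cut at about 20% in these data); inactive = the rest.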

target: Oxytocin receptor (Homo sapiens) (UniProt P30559); test: human OXTR agonists, primary screen, fluorescence, CHO-OTR cells, Fluo-8 calcium (AID 2435); conditions: Fluo-8 calcium fluorescence, at 3 µM, active compounds read high, normalized: DMSO 0%, oxytocin 100%;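 note: peak over basal fluorescence ratio from a 100 s FLIPR kinetic read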
Sequence (P30559 whole entry, looked up): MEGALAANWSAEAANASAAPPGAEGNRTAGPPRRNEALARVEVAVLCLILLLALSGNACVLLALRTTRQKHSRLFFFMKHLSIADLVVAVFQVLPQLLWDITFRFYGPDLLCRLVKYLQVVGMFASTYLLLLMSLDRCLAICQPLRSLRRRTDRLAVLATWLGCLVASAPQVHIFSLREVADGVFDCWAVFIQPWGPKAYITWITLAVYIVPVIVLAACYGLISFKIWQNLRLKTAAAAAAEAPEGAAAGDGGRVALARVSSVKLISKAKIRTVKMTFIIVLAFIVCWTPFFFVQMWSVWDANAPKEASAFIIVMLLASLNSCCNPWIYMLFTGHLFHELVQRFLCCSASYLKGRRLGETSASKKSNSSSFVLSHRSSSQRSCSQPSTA

Q: How did the activation turn out when `CC1(C)Oc2ccc3ccc(=O)oc3c2/C(=N/O)C1=O` was run?
A: -0.3%

Q: With `CCOc1ccc(Cn2nnc(C(=O)NCc3ccccc3)c2N)cc1` as the compound, how does the activation read?
A: 32% (active)

Q: For `Cc1ccc(O)c(NC(=S)NC(=O)COc2ccc(Br)cc2)c1`, which activation is on record?
A: 51.9% (active)

Q: How did the activation turn out when `CCOC(=O)CC1C(=O)NCCN1c1nc2c(C)cccn2c(=O)c1/C=C1\SC(=S)N(C(C)CC)C1=O` (stereo not drawn) was run?
A: 23.3% (active)

Q: With `O=C(NCc1cccnc1)C12CC3CC(CC(C3)C1)C2` as the compound, how does the activation read?
A: -0.43%

Q: For `COc1ccc(C(=O)NC2CCN(C(=S)NCCc3ccccc3)CC2)cc1`, which activation is on record?
A: -0.97%

Q: With `CC1=CC(=C(C#N)c2nc3ccccc3s2)C=C(C)N1c1ccc(F)cc1F` as the compound, how does the activation read?
A: 0.27%

Q: How did the activation turn out when `CC(C)Oc1c(Br)cc(Br)cc1/C=N/NC(N)=S` was run?
A: -1.11%

Q: Which activation does the source give for `Cc1ccccc1NC(=O)NCC1CCN(Cc2cccc(Cl)c2)CC1` here?
A: 1.57%

Q: How did the activation turn out when `Cc1ccc(-n2ncc3c(Nc4cccc(C(=O)O)c4)ncnc32)cc1` was run?
A: -1.04%

Q: `C=CCN1C(=NC(=O)COc2ccccc2)SC2CS(=O)(=O)CC21` (stereo not drawn) was tested. Which activation did it give?
A: 1.7%

Q: Which activation does the source give for `COc1cc(NC(=O)CN2C(=O)NC(C)(c3ccc(OC(F)F)cc3)C2=O)cc(OC)c1OC` (stereo not drawn) here?
A: 2.87%

Q: With `CCOc1ncccc1C(=O)NCCc1ccc(OC)cc1` as the compound, how does the activation read?
A: -1.34%

Q: `CCCC(O)(c1ccc(OC)cc1)C(CN(C)C)c1ccccc1` (stereo not drawn) was tested. Which activation did it give?
A: 1.32%

Q: `O=C(NC(Nc1nc2ccc([N+](=O)[O-])cc2s1)(C(F)(F)F)C(F)(F)F)c1ccccc1` was tested. Which activation did it give?
A: 20% (active)

Q: With `CCc1ccc(-c2nn(-c3ccccc3C)cc2C(=O)N2CCN(C3CCS(=O)(=O)C3)CC2)cc1` (stereo not drawn) as the compound, how does the activation read?
A: 2.09%

Q: Which activation does the source give for `COC(=O)c1ccc(OCC(O)CN(CCO)CC(O)Cn2ccc3ccccc32)cc1` (stereo not drawn) here?
A: 3.04%

Q: How did the activation turn out when `CCN(CC)c1ccc(C(=O)Nn2c(C)nc3ccccc3c2=O)cc1` was run?
A: 3.66%

Q: Which activation does the source give for `Cc1ccc(C(=O)NC(=S)Nc2ccccc2C)cc1` here?
A: -1.72%

Q: For `COC(=O)CSc1nc2ccccc2c(=O)n1Cc1ccccc1`, which activation is on record?
A: -1.02%

Q: Which activation does the source give for `CCN(CC)c1ccc2oc(=O)c(C)nc2c1` here?
A: 38% (active)

Q: `COC(=O)Cc1cc(=O)oc2c(C)c(O)ccc12` was tested. Which activation did it give?
A: 3.75%

Q: With `CCCCCN(C(=O)CCC(=O)OCC(=O)NCc1ccc(OC)cc1)c1c(N)n(CCCC)c(=O)[nH]c1=O` as the compound, how does the activation read?
A: -0.95%

Q: How did the activation turn out when `COc1cc(OC)c2ccc(=O)oc2c1C(CCN1CCN(c2ccccc2)CC1)c1ccc2c(c1)OCO2` (stereo not drawn) was run?
A: -1.49%

Q: With `Cc1cc(NC(=O)CCN2CCN(Cc3ccccc3)CC2)ccc1Br` as the compound, how does the activation read?
A: 23.2% (active)

Q: For `CCc1ccc2c(c1)C1(NN=C(c3ccccc3)S1)C(=O)N2` (stereo not drawn), which activation is on record?
A: -1.26%

Q: Which activation does the source give for `Cc1ccc(S(=O)(=O)N2CCN(C(=O)Cc3sc(C)nc3-c3ccc(F)cc3)CC2)c(C)c1` here?
A: -2.3%

Q: For `CCOc1ccc(C2=CC(c3ccccc3)n3ncnc3N2)cc1` (stereo not drawn), which activation is on record?
A: -2.25%

Q: How did the activation turn out when `COc1ccccc1NC(=O)/C=C/C(N)=O` was run?
A: 0.46%

Q: How did the activation turn out when `O=C(NCc1ccccc1)C(c1ccccc1)N(C(=O)c1csnn1)c1ccc(F)cc1` (stereo not drawn) was run?
A: 1.2%

Q: `O=S(=O)(NCCOc1cccc2cccnc12)c1ccc(F)cc1` was tested. Which activation did it give?
A: 3.57%

Q: Which activation does the source give for `COc1cc(NC(=O)CSC(=S)N2CCCC2)c(OC)cc1Cl` here?
A: -1.55%

Q: How did the activation turn out when `CCN(CC)CCC(c1cc(OC)c(OC)c(OC)c1)c1c(OC)cc(OC)c2c(-c3ccccc3)cc(=O)oc12` (stereo not drawn) was run?
A: 2.08%

Q: `Cc1ccc(CNC(=O)c2cccc3c2C(=O)c2ccc(N4CCC(C)CC4)cc2S3(=O)=O)cc1` was tested. Which activation did it give?
A: 40.5% (active)

Q: `O=C(CNC(=O)c1ccccc1)Oc1ccc([N+](=O)[O-])cc1` was tested. Which activation did it give?
A: 2.42%

Q: For `Cc1c(CCOC(=O)CC23CC4CC(CC(C)(C4)C2)C3)sc[n+]1Cc1ccc([N+](=O)[O-])cc1`, which activation is on record?
A: -1.22%

Q: For `COc1ccccc1OCCNCC(O)COc1cccc2[nH]c3ccccc3c12` (stereo not drawn), which activation is on record?
A: 20.7% (active)

Q: How did the activation turn out when `C=CCN(C(=O)Nc1ccc2oc(C)nc2c1)c1ccccc1` was run?
A: -0.77%

Q: How did the activation turn out when `Cc1ccc(C)c(CN2CCC(CNC(=O)Nc3ccc(C)c(F)c3)CC2)c1` was run?
A: 2.73%

Q: `Cc1ccc(C(=O)Cc2nnc(C)s2)cc1` was tested. Which activation did it give?
A: -0.26%

Q: With `COc1cc(NC(=O)NCC2CCN(Cc3ccc(C)cc3)CC2)cc(OC)c1OC` as the compound, how does the activation read?
A: 1.34%

Q: For `CC(C)(c1ccccc1)c1ccc(OCCN)cc1`, which activation is on record?
A: 20.2% (active)

Q: For `CCc1c(C)sc(NC(=O)OC)c1C(=O)N1CCOCC1`, which activation is on record?
A: -0.45%

Q: With `CN(CC(=O)NCc1ccc(Cl)cc1)S(=O)(=O)c1cccs1` as the compound, how does the activation read?
A: 0.76%

Q: With `COc1cc(OC)c(-n2c(C)cc(C=O)c2C)cc1Cl` as the compound, how does the activation read?
A: -0.29%

Q: How did the activation turn out when `Cc1ccc(NC(=O)C(CC(=O)O)C2CCCO2)c(C)c1` (stereo not drawn) was run?
A: -0.43%

Q: For `CCNc1ccc(C(=O)OCC(=O)N2c3ccccc3NC(=O)C2(C)C)cc1[N+](=O)[O-]`, which activation is on record?
A: -1.03%

Q: With `CCOc1ccc(S(=O)(=O)Nc2ccc(S(=O)(=O)Nc3cc(OC)ccc3OC)cc2)cc1` as the compound, how does the activation read?
A: 5.31%

Q: With `NC(=O)c1ccsc1NC(=O)COC(=O)COc1ccc(C=O)cc1` as the compound, how does the activation read?
A: 16.4%

Q: How did the activation turn out when `CCOc1ccc(CCNC(=O)C2CCN(c3ccc(N4CCOCC4)nn3)CC2)cc1OCC` was run?
A: -0.01%

Q: For `Cc1ccc(S(=O)(=O)N(C)C)cc1NC(=O)C1Cc2ccccc2CN1C(=O)c1ccco1` (stereo not drawn), which activation is on record?
A: -0.61%

Q: Which activation does the source give for `COc1cccc(CNC(=O)c2nnn(CC(=O)Nc3cc(Cl)ccc3C)c2N)c1` here?
A: 2.37%

Q: How did the activation turn out when `Nc1c(C(=O)c2cccs2)sc2nsc(SCCN3CCCCC3)c12` was run?
A: 50.2% (active)

Q: With `O=C1/C(=C\c2ccsc2)NC(=S)N1c1ccccc1` as the compound, how does the activation read?
A: 0.14%

Q: For `COc1ccc(NS(=O)(=O)c2ccc(NC(=S)NC(=O)CC(C)C)cc2)cc1`, which activation is on record?
A: 22.5% (active)

Q: Which activation does the source give for `O=C(CSc1nc2[nH]ncc2c(=O)[nH]1)Nc1ccc(F)cc1` here?
A: 0.71%

Q: Which activation does the source give for `COCCC(=O)Nc1ccc2c(c1)CN(C(=O)CCOC)CC2` here?
A: 0.4%

Q: How did the activation turn out when `Cc1cc2nc3n(c2cc1C)CC1CC(C(=O)NCCC(C)C)N(C)C31` (stereo not drawn) was run?
A: 0.52%
